The full list was thinned out, with hits kept by preference.
Cycloheximide cs = Cycloheximide Counterscreen for Small Molecule Inhibitors of Shiga Toxin; AID 2314, 2010; cell reporter, cycloheximide protein synthesis inhibition counterscreen; hit rate 12% among 300,000; max response, %; in the data active means max response mostly above about 13%, no sharp cut-off; inactive means mostly below about 14%; further: read at 38.3 µM for the half of the compounds with a filed dose
Tb PYK inh = qHTS of Trypanosoma Brucei Inhibitors; pyruvate kinase (Trypanosoma brucei), Q57TT1; TbPYK enzyme, Kinase-Glo Plus ATP luminescence, 45 min; Potency, µM (doses to about 76.8 µM), actives largely listed as inhibitors; hit rate 0.12% among 410,000; further: nearly all actives have a fitted effect of over 50% in size
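Luminescent Kinase-Glo Plus end-point after 45 min room-temperature reaction of T. brucei pyruvate kinase started with 130 uM ADP (final). Buffer TEA 50 mM pH 7.2 with KCl, MgCl2, BSA, Tween-20; titration-based qHTS with fitted concentration-effect curves.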
Sm TGR inh = qHTS Assay for the Inhibitors of Schistosoma Mansoni Peroxiredoxins; Schistosoma mansoni thioredoxin glutathione reductase (TGR), Q962Y6; purified TGR, DTNB reduction, TNB absorbance 405 nm; AID 485364, 2010; hit rate 3% among 360,000; Potency, µM (titrated, usually from 114 µM), hits mostly inhibitors; further: nearly all actives have a fitted effect of over 60% in size
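TGR 20 nM + NADPH 100 uM (dispensed conc.), cpd preinc 15 min RT; start with NADPH (500 uM addition) then DTNB (15 mM addition). Kinetic TNB absorbance, 405 nm filter. Four-parameter Hill fit across titration.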
Shiga inhibitor = A qHTS for Small Molecule Inhibitors of Shiga Toxin; Vero cells, Shiga toxin protein synthesis inhibition reporter; inhibition, % at 38.7 µM; hit rate 9.2% among 290,000; in the data active means inhibition mostly above about 28%, no sharp cut-off; inactive means mostly below about 43%
LmPK inh = qHTS Assay for Inhibitors of Leishmania Mexicana Pyruvate Kinase (LmPK) | Q27686 | purified LmPK, Kinase-Glo ATP luminescence, 1 h | Potency, µM (highest dose often 57.5 µM), most hits filed as inhibitors | hit rate 0.37% among 290,000
Target sequence (Q27686 whole entry, looked up): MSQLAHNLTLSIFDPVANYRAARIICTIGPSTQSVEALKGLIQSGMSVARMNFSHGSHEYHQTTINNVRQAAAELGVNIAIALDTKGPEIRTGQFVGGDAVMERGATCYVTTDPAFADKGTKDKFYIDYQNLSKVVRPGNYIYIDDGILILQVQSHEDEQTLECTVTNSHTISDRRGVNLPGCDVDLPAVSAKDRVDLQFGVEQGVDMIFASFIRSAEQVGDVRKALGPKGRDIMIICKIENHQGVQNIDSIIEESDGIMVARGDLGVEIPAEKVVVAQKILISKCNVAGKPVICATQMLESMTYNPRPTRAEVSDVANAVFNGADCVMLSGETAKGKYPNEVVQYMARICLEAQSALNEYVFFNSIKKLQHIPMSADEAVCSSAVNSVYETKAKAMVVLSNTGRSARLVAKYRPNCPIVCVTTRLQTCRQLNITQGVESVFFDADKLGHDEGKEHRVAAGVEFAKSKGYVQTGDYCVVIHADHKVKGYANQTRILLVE
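ATP generated from ADP (0.1 mM) and PEP (0.5 mM) by 0.1 nM LmPK over 1 h at room temperature (pH 7.2 imidazole buffer) was detected by coupled luciferase luminescence. Values were normalized to uninhibited and no-enzyme wells.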
FBPA Giardia inh = qHTS Assay for Inhibitors of Fructose-1,6-bisphosphate Aldolase from Giardia Lamblia; A8B2U2; purified Giardia FBPA; Potency, µM (titrated, usually from 59.6 µM), most hits filed as inhibitors; hit rate 0.71% among 290,000; AID 2451, 2010; further: nearly all actives have a fitted effect of over 55% in size
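Giardia FBPA (40 nM reagent) was preincubated 10 min at RT with compound (up to 57.5 uM final), then substrate plus GAPDH/TPI/NAD/arsenate coupling system with diaphorase/resazurin was added; resorufin fluorescence (525/598 nm) was read after 20 min.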
Each line names hits and unclear results; the compound was inactive in the other large screens. Unless noted, the call rests on the fitted dose curve; in most records, active means well fitted curve in the direction sought with a large enough effect; inconclusive means small, poorly fitted or top-dose-only effect, or another doubt; inactive means no such curve, though single readings can be large; an effect the other way counts as inactive or inconclusive.

O=C(CSc1ccccn1)N/N=C/c1ccccc1[N+](=O)[O-]	Cycloheximide cs 38, Shiga inhibitor 38
COc1cccc(N2CCN(Cc3nc(N)nc(Nc4ccccc4)n3)CC2)c1	none
CCc1nnc(NC(=O)CSc2ncc(-c3ccccc3)[nH]2)s1	Cycloheximide cs 38
COc1ccc(-c2oc(=O)c3cc(OC)c(OC)cc3c2-c2ccc3c(c2)OCO3)cc1	none (no result: Cycloheximide cs, Sm TGR inh, Shiga inhibitor, LmPK inh, FBPA Giardia inh)
COc1cccc(NC(=O)c2ccco2)c1	Cycloheximide cs 36, Shiga inhibitor 86, LmPK inh inconclusive
Cc1ccc(NC(=O)[C@H](CC(C)C)NC(=O)[C@@H]2Cc3ccccc3CN2)cc1	none (no result: FBPA Giardia inh)
O=C(CSc1nc(=O)n(CCN2CCOCC2)c2c1CCC2)Nc1ccc(Cl)c(Cl)c1	none (no result: Cycloheximide cs, Shiga inhibitor, LmPK inh, FBPA Giardia inh)
O=C(O)C(=O)/C(=C\c1cccc(Cl)c1)c1ccc2ccccc2n1	Cycloheximide cs 92.9, Shiga inhibitor 110.0
O=C(CCNC(=O)c1ccc(Cl)cc1)Nc1ccc(S(=O)(=O)N2CCCCC2)cc1	none (no result: Cycloheximide cs, Shiga inhibitor, LmPK inh, FBPA Giardia inh)
C/C(=N\OC(=O)c1ccc(F)cc1)c1nccs1	Cycloheximide cs 46.7, LmPK inh inconclusive
Cc1ccc(Nc2nc3ccccc3o2)cc1F	Cycloheximide cs 38, Tb PYK inh inconclusive, LmPK inh inconclusive
O=C(Nc1cc(Cl)cc(Cl)c1)c1cccnc1	none (no result: Shiga inhibitor)
O=C1NC(=S)SC1=Cc1ccc(F)cc1	none (no result: Cycloheximide cs, Sm TGR inh, Shiga inhibitor, LmPK inh, FBPA Giardia inh)
Cc1ccc(C(=O)c2cncc(Br)c2)cc1	Cycloheximide cs 21.9
Cn1c(-c2ccc(=O)[nH]c2)nc2ccccc21	FBPA Giardia inh inconclusive
COc1ccc(-c2nc3c(c(SCC(=O)Nc4cc(C)cc(C)c4)n2)Cc2c(CO)cnc(C)c2O3)cc1	none (no result: Cycloheximide cs, Shiga inhibitor, LmPK inh, FBPA Giardia inh)
NC(=S)N/N=C/c1ccc2c(c1)OCCO2	Cycloheximide cs 28, FBPA Giardia inh inconclusive
Cc1cccc(NC(=O)Cn2nc(-c3ccco3)ccc2=O)c1C	Sm TGR inh 32µM
COc1ccc(-c2nnc(SCC(=O)c3cccs3)o2)cc1	Cycloheximide cs 29, Shiga inhibitor 95
Cc1cc(-c2ccc(S(=O)(=O)Nc3cccc(C)c3C)s2)on1	none (no result: Cycloheximide cs, Shiga inhibitor, LmPK inh, FBPA Giardia inh)
Cc1ccc(S(=O)(=O)NCCSc2nnnn2-c2ccc(Cl)c(C(=O)O)c2)cc1	none (no result: Cycloheximide cs, Shiga inhibitor, LmPK inh, FBPA Giardia inh)
O=C(CN(C(=O)CCC(=O)Nc1ccccn1)c1ccc(F)cc1)NCc1ccc(F)cc1	none (no result: FBPA Giardia inh)
O=C(CSc1nnnn1-c1ccc2c(c1)OCO2)NCc1cccs1	Cycloheximide cs 27, Shiga inhibitor active
Cc1nc2c(OCCOc3ccc(F)cc3)cccn2c1N(C)C(=O)CCC1CCCC1	none (no result: Cycloheximide cs, Sm TGR inh, Shiga inhibitor, LmPK inh, FBPA Giardia inh)
Cc1ccc(-c2cc(-c3ccccc3Cl)[nH]n2)c(O)c1	Cycloheximide cs 50.7, Shiga inhibitor 128.1
CC(C)OC(=O)c1ccc(COC(=O)c2cccc(-c3nnc(-c4ccccc4)o3)c2)cc1	Cycloheximide cs 17
CCOC(=O)c1sc2nccc(N(C)C)c2c1N=CNOCc1c(F)cccc1Cl	Cycloheximide cs 25.4
S=c1[nH]nc(Cc2cccs2)n1-c1ccccc1Cl	Tb PYK inh inconclusive, LmPK inh 10µM
Cc1cnc(Nc2nc3ccccc3o2)nc1C(=O)Nc1cccc(C(F)(F)F)c1	none
C[C@]12CCC(=O)C=C1CC[C@H]1C2CC[C@@]2(C)[C@@H]1CC[C@]2(C)O (stereo partly drawn)	none (no result: Cycloheximide cs, Sm TGR inh, Shiga inhibitor, LmPK inh, FBPA Giardia inh)
CCOC(=O)c1cc(S(=O)(=O)N2CCN(c3ccc(C(C)=O)cc3)CC2)[nH]n1	none (no result: Cycloheximide cs, Shiga inhibitor, LmPK inh, FBPA Giardia inh)
O=C(Nc1ccccc1)c1nnn(Cc2ccccc2)c1NC(=O)C(F)(F)F	Cycloheximide cs 45, Shiga inhibitor 79
Cc1nc(SC(C)C(=O)NCC2CCCO2)c2cc(-c3ccccc3)sc2n1 (stereo not drawn)	none (no result: Cycloheximide cs, Shiga inhibitor, LmPK inh, FBPA Giardia inh)
O=C(Nc1ccc2c(c1)OCO2)c1ccc(CO)cc1	none (no result: Cycloheximide cs, Shiga inhibitor, LmPK inh, FBPA Giardia inh)
CCN(CC)CCNC(=O)C(=O)NCC(c1ccc2c(c1)OCO2)N1CCOCC1 (stereo not drawn)	none (no result: Cycloheximide cs, Shiga inhibitor, LmPK inh, FBPA Giardia inh)
COc1nnc(-c2ccc(N3CCOCC3)c(NC(=O)C3CCCCC3)c2)c2ccccc12	none
Cc1ccc(C(=O)N(CN2CCCC2=O)c2ccccc2)cc1C	none

Screens (PubChem BioAssay)
